Values joined by “and” are separate entries in the source; they are usually repeats but may differ in a detail not shown here. Identical values can stand only once. This is part of a sample that, as a whole, favours compounds with a hit. Of some 83,000 tested, about 20% had one in any assay.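 Assay: single dose, 48 h. Readout: percent growth (0 = no net growth; negative = cell death). Active: <10.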 Unmarked numbers belong to inactive results. Active and inactive are the calls of the source.
Tested on: HL-60(TB) leukemia
Test: NCI-60 one-dose screen, 48 h (100 = growth as untreated, 0 = no growth, -100 = all killed)
Settings: 10 µM unless noted

Compound | growth
CCC(O)c1ccccc1 (configuration not stated) | 98.6% and 77.4%
Cc1cc(C(=O)NN)c(C#N)c(=O)[nH]1 | 111%
COc1ccc(/C=C2/SC(=S)NC2=O)c(OC)c1OC | 83.8%
O=C(CN1CCCCC1)Sc1nnc2sc3ccccc3n12 | 98.6%
CC(C)C/C=C/C=C/C(=O)N[C@@H](CC(N)=O)C(=O)N[C@@H]1C(=O)N[C@H](c2ccc(O)cc2)C(=O)N[C@H](CCCN)C(=O)N[C@H]([C@@H](C)O)C(=O)N[C@H](c2ccc(O)cc2)C(=O)N[C@H](c2ccc(O)cc2)C(=O)N[C@H]([C@H](C)O)C(=O)N[C@H](Cc2ccccc2)C(=O)N[C@H](CCCN)C(=O)N[C@H](c2ccc(O[C@H]3O[C@@H](CO)[C@@H](O)[C@@H](O)[C@H]3O[C@@H]3O[C@H](CO)[C@H](O)[C@H](O)[C@@H]3O)cc2)C(=O)N[C@H]([C@H](C)O)C(=O)N[C@H](c2ccc(O)cc2)C(=O)NCC(=O)N[C@H](CC(C)C)C(=O)N[C@H](C)C(=O)N[C@H](c2ccc(O)c(Cl)c2)C(=O)O[C@@H]1C(N)=O | 72.1%
O=C(Nc1ccc(Br)cc1F)c1cc(Cl)ccc1O | -42.4% (active)
O=C1C(=O)N(CCCCn2cc(CO)nn2)c2ccccc21 | 91.9%
COc1ccc(OC)c(/C=N/Nc2ncnc3c2c(C)nn3C)c1 | 88.9%
O=C(O)c1cn(-c2ccccc2)nc1-c1ccc(O)cc1 | 95.7%
CC(=O)O[C@H]1CC[C@@]2(C)[C@@H](CC[C@@H]3[C@@H]2CC[C@]2(C)C=C(C=O)C[C@@H]32)C1 | -37.5% (active)
O=C(CCN1CCCC1)Nc1ccc2c(NCc3ccc(F)cc3)c3ccccc3nc2c1 | -47.3% (active)
O=C(N[C@@H]1CCCc2ccccc21)[C@H](CCC(=O)N1CCN(C2CCCCC2)CC1)N1C(=O)[C@@H](N2C(=O)OC[C@@H]2c2ccccc2)[C@H]1/C=C/c1ccccc1 | -8.1% (active)
CCOc1ccc2cc(-c3nn(CC4CCNCC4)c4ncnc(N)c34)ccc2c1 | 98.1% and 19.7%
COC1=C(OC)C(=O)C(CCCCCCCCCC[P+](c2ccccc2)(c2ccccc2)c2ccccc2)=C(C)C1=O | -55.9% (active)
CC(=O)Nc1ccc2c(c1)c(NC(C)=O)nn2C(=O)Nc1ccc(Cc2ccccc2)cc1 | 93.1%
O=S(=O)(Nc1ncccn1)c1ccc(NC2Nc3nc4ccccc4nc3S2)cc1 (configuration not stated) | 101%

Compound | growth
COc1ccc(-c2cnnn2-c2nonc2-n2cccc2)cc1 | -37.9% (active)
O=C(Nc1cccc(-n2cc(-c3ccncc3)c(-c3ccc(O)c(Cl)c3)n2)c1)Nc1cccc(C(F)(F)F)c1 | -11.6% (active)
Cc1ccc(-c2cc(-c3cccc(Nc4ccnc5cc(Cl)ccc45)c3)nc3nc(N)[nH]c(=O)c23)cc1 | 58%
O=C1C(Cl)=C(Oc2ccccc2)C(=O)c2ccccc21 | 76%
COc1cc(CNC(=O)CCCC/C=C/C(C)C)ccc1OCc1nnc(Nc2ccccc2F)o1 | 89.7%
CC(C)C1=C(O)C2=C(C(=O)C1=O)[C@@]1(C)CCCC(C)(C)[C@@H]1CC2 | 56.4%
N#CSCC1CC(O)(c2ccccc2)C(c2ccccc2)C(c2ccc(F)cc2)O1 (configuration not stated) | -24.7% (active)
O=C1NC(c2ccc(F)cc2)N=C2C(c3ccccc3)=NOC12 (configuration not stated) | 101%
C=CCc1nc2ccccc2s1 | 105%
COc1ccc(-c2oncc2-c2cc(OC)c3c(c2)OCO3)cc1 | -6.72% (active)
Cc1c(C(=O)N[C@@H](Cc2ccccc2)C(=O)C(=O)NCCc2ccccc2)[nH]c2ccccc2c1=O | 98%
Cc1nn(-c2ccc(Cl)cc2)c2ncnc(N/N=C/c3ccccc3O)c12 | -4.93% (active) and 1.67% (active)
NC(=O)c1cc2c3ccccc3ccn2c1-c1ccccc1 | -3.94% (active)
COc1cc(NS(C)(=O)=O)ccc1Nc1c2ccccc2nc2c(C)cccc12 | -29.5% (active) and -20.2% (active)
O=C(/C=C/c1cccc(Cl)c1)OCc1ccc2cc1OCC#C/C=C\C#CCO2 | 81.8%
Nc1c(C(=O)Nc2ccncc2)sc2nc3c(cc12)C(O)CCC3 (configuration not stated) | 95.4%
